We go through 35 molecules from ChEMBL document CHEMBL4513146, “CO-ADD screening of Karazin Kharkiv National University (Ukraine) compounds”.

Measured potencies and affinities stand elsewhere.

A word on the Inhibition: it is the drop in the measured response relative to a control, in per cent.

The subject of one assay is Staphylococcus aureus. To be noted: Concentration 32 ug.mL-1;; ASSAY_TEST Inhibition of Bacterial Growth; detection method Absorption (OD600); MEDIA CAMHB; plate type 384well; NBS; CORNING #3640; time 18 hr.
In another assay the test system is Escherichia coli. To be noted: Concentration 32 ug.mL-1;; ASSAY_TEST Inhibition of Bacterial Growth; detection method Absorption (OD600); MEDIA CAMHB; plate type 384well; NBS; CORNING #3640; time 18 hr.

For the molecule `Cc1ccc(C)c(Cn2nc3c(=O)n(-c4ccc(C)c(C)c4)ccn3c2=O)c1`, the Inhibition is on record as 6.02% with Staphylococcus aureus and -6.59% in the assay with Escherichia coli.

On to `CCc1nnc2c(S(=O)(=O)N(Cc3ccccc3Cl)c3ccccc3)cccn12`, for which the Inhibition in the assay on Staphylococcus aureus is 0.81%; with Escherichia coli it was -6.41%.

On to `Cc1ccc(CN(c2ccc(F)cc2)S(=O)(=O)c2ccc3nnc(C)n3c2)cc1`, for which the Inhibition in the assay with Staphylococcus aureus is reported as -8.78%; with Escherichia coli, -18.59%.

Turning to `Cc1cc2nn(CC(=O)Nc3cc(F)ccc3C)c(=O)n2c(Nc2ccc(F)cc2)n1`, the Inhibition in the assay on Staphylococcus aureus is reported as 4.25%; with Escherichia coli, -5.18%.

As for `Cc1ccc(Oc2nccn3c(=O)n(CC(=O)N4CCN(c5ccc(F)cc5)CC4)nc23)cc1`, the Inhibition in the assay on Staphylococcus aureus is 10.18%; in the assay with Escherichia coli, 1.45%.

For `Cc1cc(C)cc(N(Cc2cc(F)cc(F)c2)S(=O)(=O)c2cccn3c(C)nnc23)c1`, the Inhibition in the assay on Staphylococcus aureus was 9.54%; with Escherichia coli it was -1.86%.

As to `Cc1ccc(N(Cc2ccc(F)cc2)S(=O)(=O)c2ccc3nnc(C)n3c2)cc1`, the Inhibition in the assay with Staphylococcus aureus was 0.5%; in the assay with Escherichia coli, -5.57%.

For the molecule `CCc1nnc2c(SCC(=O)Nc3cccc(Br)c3)nc3ccccc3n12`, the Inhibition is reported as 1.73% in the assay on Staphylococcus aureus and -7.45% in the assay with Escherichia coli.

On to `COc1ccc(-c2cc3c4nnc(SCC(=O)N(C)c5ccccc5)n4ccn3n2)cc1`, for which the Inhibition is listed as -6.7% in the assay with Staphylococcus aureus and -0.99% in the assay on Escherichia coli.

As to `COc1cc(NC(=O)C(C)Sc2nnc3c(=O)n(-c4ccc(C)c(C)c4)ccn23)cc(OC)c1` (stereo not given), the Inhibition in the assay on Staphylococcus aureus was -0.67%; in the assay on Escherichia coli, -10.24%.

On to `Cc1ccc(-c2ccc3nn(CC(=O)N4CCN(c5ccccc5)CC4)c(=O)n3n2)cc1C`, for which the Inhibition in the assay with Staphylococcus aureus stood at 8.01%; in the assay with Escherichia coli, 2.66%.

For `O=C(Cn1nc2c(N3CCSCC3)nc3ccccc3n2c1=O)NCc1ccccc1`, the Inhibition was 1.1% in the assay on Staphylococcus aureus and -1.64% in the assay with Escherichia coli.

For the molecule `CN(C(=O)Cn1nc2n(Cc3cccs3)c(=O)c3sccc3n2c1=O)c1ccccc1`, the Inhibition with Staphylococcus aureus is recorded as -14.76%; in the assay on Escherichia coli, -16.81%.

Turning to `CCc1nnc2c(SCC(=O)Nc3ccc(OC)c(Cl)c3)nc3ccccc3n12`, the figures for the Inhibition in the assay on Staphylococcus aureus and with Escherichia coli were 9.23% and 5.47%, respectively.

Consider `O=C(Cn1nc2ccc(SCc3ccc(Cl)cc3)nn2c1=O)NCc1ccccc1`, for which the Inhibition with Staphylococcus aureus is listed as 7.82%; in the assay with Escherichia coli, -9.37%.

Turning to `O=C(Cn1nc2c(SCc3ccccc3)nccn2c1=O)NC1CCCC1`, the Inhibition in the assay on Staphylococcus aureus was -2.71%; with Escherichia coli, 0.2%.

As for `COc1ccc(C(=O)CSc2nnc3c(=O)n(-c4ccc(F)cc4)ccn23)cc1`, the Inhibition with Staphylococcus aureus was 13.68%; in the assay with Escherichia coli, -0.44%.

With `Cc1cccc(Oc2nc3ccccc3n3c(=O)n(CC(=O)NCc4ccco4)nc23)c1C`, the Inhibition with Staphylococcus aureus is 3.87%; in the assay on Escherichia coli it was -6.2%.

For `O=C(Cn1nc2c(SC3CCCCC3)nccn2c1=O)Nc1cccc(Br)c1`, the values for the Inhibition in the assay with Staphylococcus aureus and in the assay on Escherichia coli were -4.73% and -7.3%, respectively.

With `Cc1ccc(NC(=O)Cn2c(=O)c3nnc(C(C)C)n3c3ccccc32)cc1F`, the Inhibition with Staphylococcus aureus amounted to 13.81%; with Escherichia coli, 1.95%.

`CCOC(=O)c1ccccc1NC(=O)Cn1nc2c(Oc3ccccc3)nccn2c1=O`: the Inhibition with Staphylococcus aureus is listed as 12.16%; in the assay with Escherichia coli, 1.14%.

In the case of `Cc1ccc(Oc2nc3ccccc3n3c(=O)n(CC(=O)Nc4ccc5c(c4)OCO5)nc23)cc1`, the values for the Inhibition with Staphylococcus aureus and in the assay with Escherichia coli were 1.4% and -7.69%, respectively.

With `COc1ccc(Cl)cc1NC(=O)Cn1nc2ccc(Sc3ccccc3)nn2c1=O`, the Inhibition in the assay on Staphylococcus aureus is -3.52%; in the assay with Escherichia coli it was -9.25%.

As for `COc1ccc(CCNC(=O)Cn2nc3c(N4CCOCC4)nccn3c2=O)cc1OC`, the Inhibition with Staphylococcus aureus worked out at 21.7%; in the assay with Escherichia coli it was 0.1%.

On to `COc1cc(NC(=O)Cn2nc3ccc(SC(C)(C)C)nn3c2=O)cc(OC)c1OC`, for which the Inhibition in the assay on Staphylococcus aureus is 10.38%; in the assay with Escherichia coli, 1.07%.

Consider `COc1cccc(Oc2nccn3c(=O)n(CC(=O)Nc4ccc(OC)c(OC)c4)nc23)c1`, for which the Inhibition with Staphylococcus aureus is on record as 15.47%; with Escherichia coli, -2.07%.

Consider `CCCCn1c(=O)c2sccc2n2c(=O)n(CC(=O)N3CCC(Cc4ccccc4)CC3)nc12`, for which the results for the Inhibition in the assay on Staphylococcus aureus and in the assay with Escherichia coli were -14.82% and -3.89%, respectively.

With `CC(C)(C)S(=O)(=O)c1ccc2nn(CC(=O)Nc3ccc(Br)cc3)c(=O)n2n1`, the values for the Inhibition with Staphylococcus aureus and in the assay with Escherichia coli were 3.67% and -5.05%, respectively.

Regarding `CCC(Sc1nnc2c(=O)n(-c3ccccc3)ccn12)C(=O)Nc1cc(F)ccc1F` (stereo not given), the Inhibition with Staphylococcus aureus is recorded as 6.45%; with Escherichia coli, -6.05%.

Regarding `COc1ccc(NC(=O)CSc2nc3ccccc3n3c(C(C)C)nnc23)cc1Cl`, the Inhibition in the assay on Staphylococcus aureus was -3.22%; with Escherichia coli it was -5.08%.

Turning to `CCCc1nnc2c(=O)n(CC(=O)Nc3cccc(Br)c3)c3ccccc3n12`, the Inhibition with Staphylococcus aureus is given as 8.23%; in the assay with Escherichia coli it was -5.6%.

Turning to `Cc1ccc(NC(=O)Cn2nc3c4c5c(sc4ncn3c2=O)CCCC5)c(Cl)c1`, the Inhibition in the assay with Staphylococcus aureus is listed as -4.74%; in the assay on Escherichia coli, -9.07%.

Turning to `CCCc1nnc2c(=O)n(CC(=O)Nc3ccc(Br)cc3)c3ccccc3n12`, the Inhibition in the assay on Staphylococcus aureus is reported as 11.05%; in the assay with Escherichia coli it was 2.53%.

In the case of `COc1cccc(-c2nc(CSc3nc4ccccc4n4c(C)nnc34)c(C)o2)c1OC`, the figures for the Inhibition in the assay with Staphylococcus aureus and in the assay with Escherichia coli were 2.75% and -2.95%, respectively.

With `Cc1nnc2c(SCC(=O)N3CCN(c4ccc(F)cc4)CC3)nc3ccccc3n12`, the Inhibition in the assay on Staphylococcus aureus is reported as 9.13%; in the assay on Escherichia coli it was 7.96%.
